We go through 40 molecules from PubChem BioAssay (Tox21).

Where “and” joins values, the source holds several entries; their conditions need not be identical. Equal entries are not always repeated. Results filed as inconclusive are left out. A call without a number means that no potency is given here. Calls of active or inactive are those of the source. Calls follow the shape of the dose curve; as a rule, active = well fitted inhibition curve with a large enough effect in the repeat runs; inconclusive = weak or mixed curves; inactive = flat fitted curve, though single readings scatter.
Potency is read from the fitted curve at half-maximal effect.

The test deals with Voltage-gated inwardly rectifying potassium channel KCNH2 (Homo sapiens) (UniProt Q12809). In words: Human Ether-a-go-go-Related Gene (hERG) channel small molecule antagonists: fluorescence cell-based qHTS assay (AID 1671200). Also: nearly all actives have a fitted effect of over 50% in size. As to conditions: hERG-U2OS cells, FluxOR thallium flux fluorescence; series mostly up to 76.8 µM. An excerpt: National Center for Advancing Translational Sciences [NCATS]
Sequence of Voltage-gated inwardly rectifying potassium channel KCNH2 (Homo sapiens) (Q12809 whole entry, looked up): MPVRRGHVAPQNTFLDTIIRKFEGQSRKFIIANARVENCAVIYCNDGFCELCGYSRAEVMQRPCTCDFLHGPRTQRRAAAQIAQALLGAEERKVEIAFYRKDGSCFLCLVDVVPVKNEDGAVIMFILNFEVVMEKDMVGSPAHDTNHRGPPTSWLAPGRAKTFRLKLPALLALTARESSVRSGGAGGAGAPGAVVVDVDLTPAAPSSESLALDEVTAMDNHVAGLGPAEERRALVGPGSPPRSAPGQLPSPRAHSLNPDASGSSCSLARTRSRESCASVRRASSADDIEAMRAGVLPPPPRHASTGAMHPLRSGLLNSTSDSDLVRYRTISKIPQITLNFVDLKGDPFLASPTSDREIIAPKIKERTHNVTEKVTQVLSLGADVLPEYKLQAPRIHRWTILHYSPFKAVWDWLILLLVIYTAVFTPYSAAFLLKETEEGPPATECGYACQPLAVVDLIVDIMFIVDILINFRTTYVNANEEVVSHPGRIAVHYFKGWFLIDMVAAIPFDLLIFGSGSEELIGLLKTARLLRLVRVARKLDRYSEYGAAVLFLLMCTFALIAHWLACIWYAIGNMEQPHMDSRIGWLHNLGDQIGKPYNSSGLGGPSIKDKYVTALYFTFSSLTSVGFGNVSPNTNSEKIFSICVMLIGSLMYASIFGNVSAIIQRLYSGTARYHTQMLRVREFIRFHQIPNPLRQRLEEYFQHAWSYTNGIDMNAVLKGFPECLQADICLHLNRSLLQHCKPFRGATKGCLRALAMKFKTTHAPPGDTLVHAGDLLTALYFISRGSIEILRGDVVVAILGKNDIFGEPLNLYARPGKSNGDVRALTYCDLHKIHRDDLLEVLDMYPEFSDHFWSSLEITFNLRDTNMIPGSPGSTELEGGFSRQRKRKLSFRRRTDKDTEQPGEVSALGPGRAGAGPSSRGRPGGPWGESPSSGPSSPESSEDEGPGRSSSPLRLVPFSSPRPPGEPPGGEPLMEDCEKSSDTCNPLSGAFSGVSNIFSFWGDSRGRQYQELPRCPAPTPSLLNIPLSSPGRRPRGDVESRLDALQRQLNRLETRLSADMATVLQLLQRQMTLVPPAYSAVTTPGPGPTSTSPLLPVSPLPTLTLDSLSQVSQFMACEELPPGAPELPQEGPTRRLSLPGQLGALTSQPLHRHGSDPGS
U.S. Environmental Protection Agency [EPA]
National Institutes of Environmental Health Sciences [NIEHS]
National Toxicology Program [NTP]
U.S. Food and Drug Administration [FDA]
Mutations in the hERG channel cause Long QT (LQT) syndrome. LQT syndrome is a cardiac disorder which can cause ventricle arrhythmia and sudden death. Additionally, compounds which block the hERG channel can cause acquired LQT syndrome. Several FDA approved drugs have been removed from the market due to their hERG blocking activity. A cell-based hERG channel inhibition assay can be used to screen chemical compounds that inhibit hERG channel. This assay measures hERG channel activity using thallium ions as surrogate ions to measure potassium into the cells.
Tox21 Assay Protocol Summary:
hERG-U2OS cells were resuspended in culture medium and dispensed into 1536-well, black wall/clear-bottom plates at 1000cells/well/3uL using a Multidrop Combi dispenser (Thermo Fisher, Waltham, MA). After plates were incubated at 37 C overnight, 3 uL of Loading Buffer provided by FluxOR II Potassium Ion Channel Assay kit (Thermo, Carlsbad, CA) was added to each well. The assay plates were then incubated at room temperature in the dark for 1h. […] After the assay plates were incubated at room temperature for 10 min, 1 uL of Stimulus Buffer provided by FluxOR II Potassium Ion Channel Assay kit was added into each well and fluorescence intensity (480nm excitation/540nm emission) was continuously measured for 2 min at 1 second intervals using a Functional Drug Screening System (FDSS) 7000EX kinetic plate reader (Hamamatsu, Japan).
In general terms: hERG is a cardiac potassium channel; its block is linked to QT prolongation.
Regarding `C=CC(=O)OCCCCOC(=O)C=C`, the Potency result is “inactive”.

On to `OC(Cc1ccccc1Cl)(Cn1cncn1)C1(Cl)CC1` (stereo not given), for which the Potency result was “inactive”.

As for `NC(=O)CCl`, the Potency result was “inactive”.

In the case of `CCOC(=O)OC1=C(c2cc(C)ccc2C)C(=O)NC12CCC(OC)CC2` (stereo not given), the Potency result is “inactive”.

For the molecule `C[C@]12CC[C@@H]3c4ccc(OC(=O)N(CCCl)CCCl)cc4CC[C@H]3[C@@H]1CC[C@@H]2O`, the Potency result is “inactive”.

Consider `Cc1cc(SCc2sc(-c3ccc(C(F)(F)F)c(F)c3)nc2C)ccc1OCC(=O)O`, for which the Potency result is “inactive”.

In the case of `O=c1ssc(Cl)c1Cl`, the Potency was 49 µM (active).

On to `CN(C)CCc1c[nH]c2cccc(O)c12`, for which the Potency entry is “inactive”.

For the molecule `O=[N+]([O-])c1ccc(Oc2ccc(C(F)(F)F)cc2[N+](=O)[O-])cc1`, the Potency is 6.16 µM (active).

For `N#CCCSCCC#N`, the Potency entry was “inactive”.

As to `CCCCCCCCCCCCCCCC[N+](C)(C)C`, the Potency was 16.8 µM (active) and 21.9 µM (active) and 16.9 µM (active).

Take `COc1cc(C=O)cc2c1[C@H](COC(N)=O)[C@]1(OC(C)=O)ON2C[C@H]2[C@@H]1N2C(C)=O`: the Potency entry is “inactive”.

Regarding `C1CCC2CCCCC2C1` (stereo not given), the Potency entry was “inactive”.

Regarding `O=C(Nc1ccc2[nH]ccc2c1)c1cc2cc(F)ccc2n1Cc1cccc(F)c1`, the Potency result is “inactive”.

Turning to `NC(=O)c1ccc(N)nc1`, the Potency result is “inactive”.

Take `ClC1=C(Cl)[C@]2(Cl)[C@@H]3[C@@H](Cl)[C@H](Cl)C[C@@H]3[C@@]1(Cl)C2(Cl)Cl`: the Potency entry was “inactive”.

For `c1ccc2c(c1)[nH]c1cnccc12`, the Potency result is “inactive”.

`C[As+](C)(C)CC(=O)[O-]`: the Potency entry is “inactive”.

On to `C=COCCCl`, for which the Potency entry was “inactive”.

Take `O=[N+]([O-])O.O=[N+]([O-])O.[Cd]`: the Potency entry was “inactive”.

As to `Cc1ccc(OP(=O)(Oc2ccccc2)Oc2ccccc2)cc1`, the Potency was 24.9 µM (active).

`CC(Cc1ccc(C(C)(C)C)cc1)CN1C[C@@H](C)O[C@@H](C)C1` (stereo not given in full): the Potency was 12.3 µM (active).

As for `N#CC(Cl)Cl`, the Potency result was “inactive”.

For `ClCCN1CCOCC1`, the Potency result is “inactive”.

In the case of `OC(c1ccc(Cl)cc1)(c1ccc(Cl)cc1)C(Cl)(Cl)Cl`, the Potency was 24.5 µM (active).

As to `O=C(O)C1C2CCC(O2)C1C(=O)O` (stereo not given), the Potency result was “inactive”.

With `CC(=[OH+])/C=C(/C)[O-].CC(=[OH+])/C=C(\C)[O-].CC(=[OH+])/C=C(\C)[O-].[Fe]`, the Potency entry was “inactive”.

For the molecule `CN(C)[C@@H]1C(=O)C(C(N)=O)=C(O)[C@@]2(O)C(=O)C3=C(O)c4c(O)ccc(Cl)c4[C@@](C)(O)[C@H]3C[C@@H]12`, the Potency entry was “inactive”.

Consider `Fc1cccc(Cl)c1CCl`, for which the Potency result was “inactive”.

For the molecule `CC(C)OC(=S)S`, the Potency entry is “inactive”.

As to `CCOC(=O)C1(c2ccccc2)CCN(CCC(C#N)(c2ccccc2)c2ccccc2)CC1`, the Potency was 0.601 µM (active).

Take `CCOC(=O)c1ccccc1S(=O)(=O)NC(=O)Nc1nc(Cl)cc(OC)n1`: the Potency result was “inactive”.

As to `CC(=O)O[C@H]1CC[C@@]2(C)C(=CC[C@@H]3[C@@H]2CC[C@]2(C)C(=O)CC[C@@H]32)C1`, the Potency was 49 µM (active).

Consider `O=C(CCl)C(Cl)Cl`, for which the Potency result was “inactive”.

For `COP(=O)(OC)SCn1c(=O)oc2cc(Cl)cnc21`, the Potency result was “inactive”.

With `O=C(O)COc1nc(Cl)c(Cl)cc1Cl`, the Potency entry was “inactive”.

Turning to `CCCCCCCCCCCCBr`, the Potency entry was “inactive”.

`CC(C)(O)c1cnn2c(-c3ccc(F)c(-c4c(F)cccc4C#N)c3)cnc2n1`: the Potency result is “inactive”.

With `CC(C)(COCC1CO1)COCC1CO1` (stereo not given), the Potency result was “inactive”.

On to `ClC1=C(Cl)C2(Cl)C3C(Cl)C(Cl)CC3C1(Cl)C2(Cl)Cl` (stereo not given), for which the Potency is 24.5 µM (active).
